# Data taken from article PMC7862700, “An all-to-all approach to the identification of sequence-specific readers for epigenetic DNA modifications on cytosine”.
# How the values were obtained:
# Assay in all cases: DAPPL (digital affinity profiling via proximity ligation, sequencing); 10 mM Tris-HCl pH 7.5, 50 mM NaCl, 1 mM DTT, 4% glycerol, room temperature, 30 min; GST-TFs on glutathione beads, 16-mer random dsDNA library, 0.1% formaldehyde crosslink after washing; high values mean tight binding
# FEV = target: T1, FEV (Homo sapiens, UniProt Q99581 1-238); conditions: protein: recombinant; tags: N-terminal GST; dsDNA, one strand shown
# T1 sequence: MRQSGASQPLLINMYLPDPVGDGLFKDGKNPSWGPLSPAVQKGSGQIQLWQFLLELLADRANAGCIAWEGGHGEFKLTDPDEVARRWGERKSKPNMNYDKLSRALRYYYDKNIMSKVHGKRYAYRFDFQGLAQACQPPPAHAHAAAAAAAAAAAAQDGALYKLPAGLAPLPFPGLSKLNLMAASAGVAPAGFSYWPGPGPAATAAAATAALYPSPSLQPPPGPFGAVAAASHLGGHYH
# Method in brief: (§1)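 Human transcription factors fused to GST were expressed in yeast, captured on glutathione beads, given DNA barcodes and pooled with a GST-only negative control. Pools were incubated with 200 nmole of a 16-mer random double-stranded DNA library in Tris/NaCl/DTT/glycerol buffer at room temperature for 30 min. They were then washed, crosslinked with 0.1% formaldehyde, proximity-ligated (BsaI/T4 ligase, 1 h, 37 °C), PCR-amplified and sequenced on an Illumina NextSeq500. Binding signal is each 6-mer's read frequency for a factor divided by its frequency for the GST control.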
# ETV5 = ETV5 (Homo sapiens, UniProt P41161 1-510); conditions: protein: recombinant; tags: N-terminal GST; dsDNA, one strand shown
# Method in brief: as §1
# HSF1 = HSF1 (Homo sapiens, UniProt Q00613 1-529); conditions: protein: recombinant; tags: N-terminal GST; chain copies: 3; dsDNA, one strand shown
# Method in brief: as §1
# SPIC = target: T2, SPIC (Homo sapiens, UniProt Q8N5J4 1-248); conditions: protein: recombinant; tags: N-terminal GST; dsDNA, one strand shown
# T2 sequence: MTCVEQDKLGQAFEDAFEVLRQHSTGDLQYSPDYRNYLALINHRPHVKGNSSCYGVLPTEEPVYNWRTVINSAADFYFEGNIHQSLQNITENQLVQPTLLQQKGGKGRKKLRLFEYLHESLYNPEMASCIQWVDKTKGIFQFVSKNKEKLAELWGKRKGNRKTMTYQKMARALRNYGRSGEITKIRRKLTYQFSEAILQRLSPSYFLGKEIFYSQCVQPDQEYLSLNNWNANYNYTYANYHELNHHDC
# Method in brief: as §1
# ELF4 = ELF4 (Homo sapiens, UniProt Q99607 1-663); conditions: protein: recombinant; tags: N-terminal GST; dsDNA, one strand shown
# Method in brief: as §1
# ELK4 = target: T3, ELK4 (Homo sapiens, UniProt P28324-2 1-405); conditions: protein: recombinant; tags: N-terminal GST; dsDNA, one strand shown
# T3 sequence: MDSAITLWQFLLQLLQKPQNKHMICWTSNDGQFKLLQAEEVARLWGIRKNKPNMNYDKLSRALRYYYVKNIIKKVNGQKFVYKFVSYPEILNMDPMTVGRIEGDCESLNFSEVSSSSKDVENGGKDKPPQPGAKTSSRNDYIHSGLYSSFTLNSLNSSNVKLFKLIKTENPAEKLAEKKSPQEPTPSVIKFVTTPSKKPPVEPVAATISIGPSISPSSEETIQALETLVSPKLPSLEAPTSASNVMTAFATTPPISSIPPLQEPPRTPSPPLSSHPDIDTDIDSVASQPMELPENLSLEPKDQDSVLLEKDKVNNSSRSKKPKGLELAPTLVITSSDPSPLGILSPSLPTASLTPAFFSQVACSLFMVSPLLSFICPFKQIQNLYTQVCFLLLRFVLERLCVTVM
# Method in brief: as §1
# ETV2 = target: T4, ETV2 (Homo sapiens, UniProt O00321 1-342); conditions: protein: recombinant; tags: N-terminal GST; dsDNA, one strand shown
# T4 sequence: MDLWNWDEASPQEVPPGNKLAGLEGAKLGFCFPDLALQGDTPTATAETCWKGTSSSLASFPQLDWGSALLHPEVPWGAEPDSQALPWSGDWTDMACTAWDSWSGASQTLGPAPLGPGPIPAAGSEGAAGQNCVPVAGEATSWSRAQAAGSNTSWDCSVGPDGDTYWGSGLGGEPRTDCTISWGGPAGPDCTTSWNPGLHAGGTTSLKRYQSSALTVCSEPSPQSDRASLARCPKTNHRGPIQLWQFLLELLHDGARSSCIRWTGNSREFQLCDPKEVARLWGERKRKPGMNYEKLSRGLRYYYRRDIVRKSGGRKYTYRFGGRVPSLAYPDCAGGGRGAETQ
# Method in brief: as §1
# ELF3 = target: T5, ELF3 (Homo sapiens, UniProt P78545 1-371); conditions: protein: recombinant; tags: N-terminal GST; dsDNA, one strand shown
# T5 sequence: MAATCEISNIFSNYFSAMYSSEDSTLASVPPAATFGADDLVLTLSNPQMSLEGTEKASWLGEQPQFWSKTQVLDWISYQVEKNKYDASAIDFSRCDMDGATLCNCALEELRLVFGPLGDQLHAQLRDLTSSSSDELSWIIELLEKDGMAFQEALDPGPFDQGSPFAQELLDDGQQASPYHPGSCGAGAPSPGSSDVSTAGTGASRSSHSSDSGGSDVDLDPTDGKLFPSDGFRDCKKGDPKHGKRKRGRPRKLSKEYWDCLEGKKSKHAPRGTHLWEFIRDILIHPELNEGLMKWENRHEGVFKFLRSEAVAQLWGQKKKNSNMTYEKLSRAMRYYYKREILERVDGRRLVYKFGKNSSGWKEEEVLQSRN
# Method in brief: as §1
# CRX = CRX (Homo sapiens, UniProt O43186 1-299); conditions: protein: recombinant; tags: N-terminal GST; dsDNA, one strand shown
# Method in brief: as §1
# ETV1 = ETV1 (Homo sapiens, UniProt P50549 1-477); conditions: protein: recombinant; tags: N-terminal GST; dsDNA, one strand shown
# Method in brief: as §1
# ERF = target: T6, ERF (Homo sapiens, UniProt P50548 1-548); conditions: protein: recombinant; tags: N-terminal GST; dsDNA, one strand shown
# T6 sequence: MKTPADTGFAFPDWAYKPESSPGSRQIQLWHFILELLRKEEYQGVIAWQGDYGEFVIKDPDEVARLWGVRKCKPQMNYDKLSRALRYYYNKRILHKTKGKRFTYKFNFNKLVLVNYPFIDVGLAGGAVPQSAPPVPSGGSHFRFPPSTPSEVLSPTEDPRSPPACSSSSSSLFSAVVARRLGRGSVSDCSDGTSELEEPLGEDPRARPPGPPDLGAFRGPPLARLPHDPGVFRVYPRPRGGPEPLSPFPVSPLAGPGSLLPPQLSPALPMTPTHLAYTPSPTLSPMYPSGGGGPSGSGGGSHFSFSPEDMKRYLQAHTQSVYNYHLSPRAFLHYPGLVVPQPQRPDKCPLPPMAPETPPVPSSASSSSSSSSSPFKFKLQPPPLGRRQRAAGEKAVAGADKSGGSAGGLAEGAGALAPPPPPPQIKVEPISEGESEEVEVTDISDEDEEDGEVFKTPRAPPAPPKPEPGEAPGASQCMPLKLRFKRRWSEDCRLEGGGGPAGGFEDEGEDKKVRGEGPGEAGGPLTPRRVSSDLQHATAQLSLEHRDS
# Method in brief: as §1
# ETV3L = target: T7, ETV3L (Homo sapiens, UniProt Q6ZN32 1-361); conditions: protein: recombinant; tags: N-terminal GST; dsDNA, one strand shown
# T7 sequence: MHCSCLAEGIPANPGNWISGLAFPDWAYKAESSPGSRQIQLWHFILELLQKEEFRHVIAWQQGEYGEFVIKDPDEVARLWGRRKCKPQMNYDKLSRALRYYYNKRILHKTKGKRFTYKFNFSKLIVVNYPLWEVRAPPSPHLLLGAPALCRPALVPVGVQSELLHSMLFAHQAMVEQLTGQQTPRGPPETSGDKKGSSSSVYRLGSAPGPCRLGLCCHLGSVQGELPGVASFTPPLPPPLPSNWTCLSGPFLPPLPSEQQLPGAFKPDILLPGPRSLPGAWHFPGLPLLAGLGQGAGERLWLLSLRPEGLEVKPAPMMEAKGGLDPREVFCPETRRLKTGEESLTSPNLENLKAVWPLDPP
# Method in brief: as §1
# ETS2 = target: T8, ETS2 (Homo sapiens, UniProt P15036 1-469); conditions: protein: recombinant; tags: N-terminal GST; dsDNA, one strand shown
# T8 sequence: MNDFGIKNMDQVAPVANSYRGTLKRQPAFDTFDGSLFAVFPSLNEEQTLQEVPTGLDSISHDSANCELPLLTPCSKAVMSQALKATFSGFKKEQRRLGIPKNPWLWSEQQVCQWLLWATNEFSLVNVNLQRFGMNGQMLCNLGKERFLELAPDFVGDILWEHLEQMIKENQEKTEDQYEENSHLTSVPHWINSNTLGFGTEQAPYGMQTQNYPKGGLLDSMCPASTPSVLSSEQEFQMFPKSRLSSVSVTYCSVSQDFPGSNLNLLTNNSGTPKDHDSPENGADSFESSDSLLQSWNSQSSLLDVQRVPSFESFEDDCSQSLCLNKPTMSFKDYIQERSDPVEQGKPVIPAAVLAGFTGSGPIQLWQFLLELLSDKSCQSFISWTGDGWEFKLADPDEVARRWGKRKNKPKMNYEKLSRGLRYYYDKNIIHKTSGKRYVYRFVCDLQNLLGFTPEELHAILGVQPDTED
# Method in brief: as §1
# SPDEF = target: T9, SPDEF (Homo sapiens, UniProt O95238 1-335); conditions: protein: recombinant; tags: N-terminal GST; dsDNA, one strand shown
# T9 sequence: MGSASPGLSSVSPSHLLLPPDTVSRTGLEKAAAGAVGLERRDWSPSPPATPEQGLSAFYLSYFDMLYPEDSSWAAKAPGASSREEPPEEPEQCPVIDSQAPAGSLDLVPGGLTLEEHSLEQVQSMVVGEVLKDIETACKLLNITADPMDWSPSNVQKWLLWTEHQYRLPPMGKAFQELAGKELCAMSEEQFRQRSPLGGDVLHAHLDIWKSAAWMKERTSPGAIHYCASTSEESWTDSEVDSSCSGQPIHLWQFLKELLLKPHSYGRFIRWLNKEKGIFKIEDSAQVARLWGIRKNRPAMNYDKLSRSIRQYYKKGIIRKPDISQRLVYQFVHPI
# Method in brief: as §1
# ETV7 = target: T10, ETV7 (Homo sapiens, UniProt Q9Y603 1-341); conditions: protein: recombinant; tags: N-terminal GST; dsDNA, one strand shown
# T10 sequence: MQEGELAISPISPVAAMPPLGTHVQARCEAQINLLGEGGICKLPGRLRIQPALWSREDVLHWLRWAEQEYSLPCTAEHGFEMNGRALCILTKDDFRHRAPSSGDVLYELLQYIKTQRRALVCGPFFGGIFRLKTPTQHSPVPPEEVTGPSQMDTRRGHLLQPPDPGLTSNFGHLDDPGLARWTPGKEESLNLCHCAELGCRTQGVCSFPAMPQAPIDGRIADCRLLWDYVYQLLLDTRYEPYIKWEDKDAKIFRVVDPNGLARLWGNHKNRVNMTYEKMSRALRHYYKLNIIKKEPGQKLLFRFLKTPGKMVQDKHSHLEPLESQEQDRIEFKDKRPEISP
# Method in brief: as §1
# ELF5 = target: T11, ELF5 (Homo sapiens, UniProt Q9UKW6-2 1-255); conditions: protein: recombinant; tags: N-terminal GST; dsDNA, one strand shown
# T11 sequence: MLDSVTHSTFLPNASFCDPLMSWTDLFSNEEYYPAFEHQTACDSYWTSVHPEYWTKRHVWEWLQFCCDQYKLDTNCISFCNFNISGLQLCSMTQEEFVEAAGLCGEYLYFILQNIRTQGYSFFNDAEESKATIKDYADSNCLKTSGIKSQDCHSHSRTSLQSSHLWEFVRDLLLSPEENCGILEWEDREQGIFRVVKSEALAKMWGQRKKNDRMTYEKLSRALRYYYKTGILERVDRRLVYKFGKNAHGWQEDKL
# Method in brief: as §1
# ETV3 = target: T12, ETV3 (Homo sapiens, UniProt P41162-2 1-143); conditions: protein: recombinant; tags: N-terminal GST; dsDNA, one strand shown
# T12 sequence: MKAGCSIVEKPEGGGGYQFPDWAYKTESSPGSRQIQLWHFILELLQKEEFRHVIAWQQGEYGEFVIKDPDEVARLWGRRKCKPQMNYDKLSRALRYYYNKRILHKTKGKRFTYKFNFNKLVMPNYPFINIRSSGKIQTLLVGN
# Method in brief: as §1
# ETV6 = ETV6 (Homo sapiens, UniProt P41212 1-452); conditions: protein: recombinant; tags: N-terminal GST; dsDNA, one strand shown
# Method in brief: as §1
# Chain of ELF4 (Q99607 whole entry): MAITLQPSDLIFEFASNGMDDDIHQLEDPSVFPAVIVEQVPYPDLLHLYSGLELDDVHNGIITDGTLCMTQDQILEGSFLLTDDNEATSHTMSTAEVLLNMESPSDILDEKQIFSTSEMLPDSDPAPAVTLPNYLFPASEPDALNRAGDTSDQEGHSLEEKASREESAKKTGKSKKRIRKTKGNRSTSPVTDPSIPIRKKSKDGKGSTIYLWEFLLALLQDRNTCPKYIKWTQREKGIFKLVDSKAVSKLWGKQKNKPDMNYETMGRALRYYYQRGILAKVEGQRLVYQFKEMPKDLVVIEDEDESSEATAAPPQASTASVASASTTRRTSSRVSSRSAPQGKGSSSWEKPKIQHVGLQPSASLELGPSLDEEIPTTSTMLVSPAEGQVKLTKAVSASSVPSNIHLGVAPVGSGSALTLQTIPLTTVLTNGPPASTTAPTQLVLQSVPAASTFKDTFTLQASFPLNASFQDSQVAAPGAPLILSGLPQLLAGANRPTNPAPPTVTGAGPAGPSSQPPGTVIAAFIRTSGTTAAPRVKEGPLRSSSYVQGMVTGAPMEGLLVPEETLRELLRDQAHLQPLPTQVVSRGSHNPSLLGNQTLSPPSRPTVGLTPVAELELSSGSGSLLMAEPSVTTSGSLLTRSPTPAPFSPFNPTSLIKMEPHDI
# Chain of HSF1 (Q00613 whole entry): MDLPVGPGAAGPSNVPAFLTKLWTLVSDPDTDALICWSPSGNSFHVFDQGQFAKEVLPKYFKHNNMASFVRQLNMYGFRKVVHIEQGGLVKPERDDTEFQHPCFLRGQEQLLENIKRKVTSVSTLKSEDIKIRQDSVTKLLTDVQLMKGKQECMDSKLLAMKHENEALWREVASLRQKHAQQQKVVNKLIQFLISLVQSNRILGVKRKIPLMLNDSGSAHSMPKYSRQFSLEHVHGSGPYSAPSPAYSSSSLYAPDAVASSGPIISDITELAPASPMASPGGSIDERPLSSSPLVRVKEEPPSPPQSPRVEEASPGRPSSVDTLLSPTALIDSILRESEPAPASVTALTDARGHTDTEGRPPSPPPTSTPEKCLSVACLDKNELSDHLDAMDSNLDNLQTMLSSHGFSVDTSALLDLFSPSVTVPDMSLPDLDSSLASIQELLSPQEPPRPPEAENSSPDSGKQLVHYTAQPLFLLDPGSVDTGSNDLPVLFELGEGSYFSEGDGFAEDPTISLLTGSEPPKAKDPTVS
# Chain of ETV5 (P41161 whole entry): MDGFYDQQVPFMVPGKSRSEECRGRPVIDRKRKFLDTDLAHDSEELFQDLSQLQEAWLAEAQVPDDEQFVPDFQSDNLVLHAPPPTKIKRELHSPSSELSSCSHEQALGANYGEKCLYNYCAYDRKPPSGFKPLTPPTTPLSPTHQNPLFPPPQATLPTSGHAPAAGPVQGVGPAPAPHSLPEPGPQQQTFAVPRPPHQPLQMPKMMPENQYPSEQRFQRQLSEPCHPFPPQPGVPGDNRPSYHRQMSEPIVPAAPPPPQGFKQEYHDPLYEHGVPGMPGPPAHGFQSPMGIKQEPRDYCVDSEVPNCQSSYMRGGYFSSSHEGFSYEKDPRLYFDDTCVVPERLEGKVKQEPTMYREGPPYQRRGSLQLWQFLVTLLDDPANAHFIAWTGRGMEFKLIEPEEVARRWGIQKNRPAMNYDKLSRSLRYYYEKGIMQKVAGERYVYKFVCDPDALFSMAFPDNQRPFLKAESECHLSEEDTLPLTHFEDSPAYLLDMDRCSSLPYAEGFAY
# Chain of ETV6 (P41212 whole entry): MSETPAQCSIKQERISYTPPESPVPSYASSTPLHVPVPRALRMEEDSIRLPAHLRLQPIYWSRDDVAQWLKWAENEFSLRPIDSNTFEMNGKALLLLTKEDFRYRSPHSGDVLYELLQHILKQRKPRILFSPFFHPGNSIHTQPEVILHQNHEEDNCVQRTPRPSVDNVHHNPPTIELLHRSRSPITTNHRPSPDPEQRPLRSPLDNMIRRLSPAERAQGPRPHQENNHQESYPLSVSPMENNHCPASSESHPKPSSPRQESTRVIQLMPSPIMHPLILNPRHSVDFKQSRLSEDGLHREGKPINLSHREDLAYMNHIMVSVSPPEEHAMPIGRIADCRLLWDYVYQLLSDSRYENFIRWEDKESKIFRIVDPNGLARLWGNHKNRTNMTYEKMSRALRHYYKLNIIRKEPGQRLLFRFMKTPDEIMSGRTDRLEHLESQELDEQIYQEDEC
# Chain of ETV1 (P50549 whole entry): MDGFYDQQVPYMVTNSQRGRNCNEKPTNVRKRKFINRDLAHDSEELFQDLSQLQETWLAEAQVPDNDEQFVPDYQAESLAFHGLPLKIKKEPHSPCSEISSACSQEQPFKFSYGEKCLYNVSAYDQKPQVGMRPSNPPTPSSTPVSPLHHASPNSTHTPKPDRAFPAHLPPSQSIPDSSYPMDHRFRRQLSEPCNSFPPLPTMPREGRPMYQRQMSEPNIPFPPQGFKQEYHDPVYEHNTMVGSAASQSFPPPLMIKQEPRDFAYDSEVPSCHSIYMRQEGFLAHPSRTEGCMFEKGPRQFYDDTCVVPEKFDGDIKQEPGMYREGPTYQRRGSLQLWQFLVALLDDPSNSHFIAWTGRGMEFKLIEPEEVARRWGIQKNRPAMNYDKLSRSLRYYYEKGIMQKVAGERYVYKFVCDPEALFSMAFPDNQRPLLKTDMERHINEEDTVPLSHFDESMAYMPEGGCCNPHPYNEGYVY
# Chain of CRX (O43186 whole entry): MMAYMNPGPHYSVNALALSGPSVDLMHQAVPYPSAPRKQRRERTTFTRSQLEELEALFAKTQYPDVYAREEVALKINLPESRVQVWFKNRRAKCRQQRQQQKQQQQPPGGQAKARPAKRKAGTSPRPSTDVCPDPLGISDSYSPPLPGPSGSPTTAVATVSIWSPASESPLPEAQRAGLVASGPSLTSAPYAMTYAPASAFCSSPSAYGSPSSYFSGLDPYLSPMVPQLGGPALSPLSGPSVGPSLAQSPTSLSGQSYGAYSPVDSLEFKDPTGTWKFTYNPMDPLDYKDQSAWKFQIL
sequence,measurement,setting,value
AACTTA,binding signal,FEV,"1.2 fold enrichment (6-mer frequency, TF over GST control)"
same,binding signal,ETV5,"1.23 fold enrichment (6-mer frequency, TF over GST control)"
same,binding signal,HSF1,"1.41 fold enrichment (6-mer frequency, TF over GST control)"
same,binding signal,SPIC,"1.27 fold enrichment (6-mer frequency, TF over GST control)"
same,binding signal,ELF4,"1.19 fold enrichment (6-mer frequency, TF over GST control)"
same,binding signal,ELK4,"1.22 fold enrichment (6-mer frequency, TF over GST control)"
same,binding signal,ETV2,"1.08 fold enrichment (6-mer frequency, TF over GST control)"
same,binding signal,ELF3,"1.12 fold enrichment (6-mer frequency, TF over GST control)"
same,binding signal,CRX,"1.72 fold enrichment (6-mer frequency, TF over GST control)"
same,binding signal,ETV1,"1.22 fold enrichment (6-mer frequency, TF over GST control)"
same,binding signal,ERF,"1.29 fold enrichment (6-mer frequency, TF over GST control)"
same,binding signal,ETV3L,"1.14 fold enrichment (6-mer frequency, TF over GST control)"
same,binding signal,ETS2,"1.22 fold enrichment (6-mer frequency, TF over GST control)"
same,binding signal,SPDEF,"1.16 fold enrichment (6-mer frequency, TF over GST control)"
same,binding signal,ETV7,"1.14 fold enrichment (6-mer frequency, TF over GST control)"
same,binding signal,ELF5,"1.25 fold enrichment (6-mer frequency, TF over GST control)"
same,binding signal,ETV3,"1.14 fold enrichment (6-mer frequency, TF over GST control)"
same,binding signal,ETV6,"1.32 fold enrichment (6-mer frequency, TF over GST control)"
